This passage reports Potency results from PubChem BioAssay AID624296 (National Center for Advancing Translational Sciences (NCATS), 2012).

SMILES strings stand for the structures. Among all 350,000 compounds or so, about 9,900 (2.8%) were called active. Entries that show only a call come without a potency. Not shown: some 15% with an inconclusive outcome. Calls come from the whole dose curve; as a rule, active = well fitted activation curve with a large enough effect; inconclusive = small, poorly fitted or top-dose-only effect; inactive = no such curve, though single readings can be large or run the other way. For the sample, actives were picked, then their nearest neighbours and some compounds at random.
Potency is the fitted concentration of half-maximal effect.

The assay in a line: A quantitative high throughput screen for small molecules that induce DNA re-replication in MCF 10a normal breast cells. Note: nearly all actives have a fitted effect of over 50% in size. The conditions noted are these: MCF 10A DNA re-replication, Hoechst nuclear intensity, 48 h; series mostly up to 46.1 µM.
Take `CC(=O)c1cc(C#N)c(N2CCCCC2)nc1C`: the Potency result was “inactive”.

Regarding `CC(=O)Nc1ccc(-c2csc(NC=C3C(=O)OC(C)(C)OC3=O)n2)cc1`, the Potency entry was “inactive”. The entry for `COc1ccc([C@H]2CC(=O)C=C(c3ccc(CO)cc3)C2)cc1` is “inactive”; for `Cc1cnc(NC(=O)c2ccc(Cl)nc2)s1` it is “inactive”. For the compound `O=S(=O)(c1ccc(SCc2ccc(Br)cc2)nc1)N1CCOCC1`, the Potency result was “inactive”. The entry for `Cc1cccc(C(=O)NCCCN(C)CCCNC(=O)c2cccc(C)c2)c1` is “inactive”. The entry for `O=C(COc1ccc(Cl)cc1Cl)N/N=C/c1ccccn1` is “inactive”; for `CCOc1ccccc1C1C(C(=O)OC)=CN(C)C=C1C(=O)OC` it is 14.6 µM (active); for `Cc1ccc(F)cc1NC(=O)CSCc1c(C)noc1C` it is “inactive”.

As to `Cc1cccc(OCc2nnc(SCc3nc4cc(C(F)(F)F)ccc4c(=O)[nH]3)o2)c1`, the Potency was 5.8 µM (active). Turning to `CCCN(CC(=O)Nc1ccccc1C)C(=O)c1ccc(OCC(=O)N2CCOCC2)c(OCC)c1`, the Potency result was “inactive”. As to `CC(=O)c1ccc(N2CCN(C(=O)c3ccc(Cl)c(S(=O)(=O)NC4CC4)c3)CC2)c(F)c1`, the Potency result was “inactive”.

Take `CCCCN(C(=O)C(CCSC)N1C(=O)c2ccccc2C1=O)c1c(N)n(CCC)c(=O)[nH]c1=O` (configuration not stated): the Potency result is “inactive”. `CCOc1ccc(S(=O)(=O)N2CCC(C(=O)NCC(=O)Nc3cccc(Cl)c3C)CC2)cc1`: the Potency result is “inactive”. The entry for `CCCOc1ccc(Cn2ccnc2)cc1[N+](=O)[O-]` is “inactive”; for `CN(C)CCNC(=O)c1ccc(Cl)c2cc3ccccc3nc12` it is “inactive”. For the compound `CC1CCN(C(=O)c2cc3nc(C4CC4)cc(C(F)(F)F)n3n2)CC1`, the Potency entry was “inactive”. The entry for `COc1ccc(-c2c(C#Cc3ccsc3)c3cc(-c4ccc(CN5CCOCC5)cc4)ccc3n2C)cc1` is “inactive”; for `CCN([C@H](CO)C(C)C)S(=O)(=O)c1ccccc1Br` it is “inactive”; for `Cc1ccc(CNC(=O)CCNC(=O)Cn2ccc3ccccc3c2=O)cc1` it is “inactive”. As for `C=CC[C@H](CC(=O)OC(C)(C)C)C(=O)OC[C@H]1CCCN1C(=O)[C@H](CC=C)CC(=O)N(CCO)Cc1ccccc1`, the entry is “inactive”; as for `COc1ccc(/C=N/NC(=O)CNC(=O)c2ccc(S(=O)(=O)N3CCCC3)cc2)c(OC)c1`, “inactive”; as for `C/C(=N\NC(=O)c1ccccc1F)c1ccccn1`, 23.1 µM (active). As for `O=C(N/N=C/c1coc2ccccc2c1=O)c1cc2ccccc2o1`, the entry is “inactive”; as for `Cc1nn(-c2ncccn2)c2c1C(=O)CC(C)(C)C2Br` (configuration not stated), “inactive”. For `Cc1ccc2cc(/C=N/Nc3ccc(C(=O)O)cc3)c(Cl)nc2c1`, the Potency is 6.51 µM (active).

With `Cc1ccc(S(=O)(=O)N2[C@@H](c3ccccc3F)C(C(=O)O)=CC[C@H]2c2ccc(Cl)cc2)cc1`, the Potency was 7.31 µM (active). The figure for `Cc1[nH]c2ccccc2c1SCC(=O)Nc1nccs1` is 0.651 µM (active).

With `COc1ccc(Br)cc1C(=O)NC(=S)Nc1cc(-c2nc3ccccc3[nH]2)ccc1C`, the Potency entry is “inactive”. The figure for `Cc1cccc(NC(=O)c2sc3nc(N4CCOCC4)c4c(c3c2N)CCCC4)c1` is 2.91 µM (active). As to `COc1ccc(Sc2nc(-c3ccccc3)ncc2OC)cc1`, the Potency entry was “inactive”.

Regarding `COc1ccccc1NC(=O)COC(=O)COc1ccccc1F`, the Potency result was “inactive”.

For `O=C1c2ccccc2C(=O)N1CCC#Cc1ccc2cc(C3(O)CCCCC3)oc(=O)c2c1`, the Potency result was “inactive”. The figure for `Cc1nc2sc(C(=O)c3ccccc3)c(N)c2c2c1CCCC2` is 14.6 µM (active); for `Cc1ccc(Nc2nnc(SC(C)C(=O)NC3CC3)s2)cc1` (configuration not stated) it is “inactive”; for `COc1ccc(/C=C2\N=C3CCCN3C2=O)cc1` it is “inactive”.

`Cc1cccn2c(=O)c3cc(C(=O)NC4CCCCC4)sc3nc12`: the Potency entry is “inactive”. The entry for `CN(C)C(=O)CCc1ccc2c3c([nH]c2c1)[C@]1(C)[C@@H](C(=O)N2CCCCC2)C[C@H](CC(=O)NCCC2=CCCCC2)C(=O)N1CC3` is “inactive”; for `CCOc1cc(/C=C(\C#N)c2nc(-c3cccs3)c(NC(C)=O)s2)ccc1O` it is 5.8 µM (active). The entry for `COc1cc(C(=O)Nc2oc(-c3ccccc3)c(-c3ccccc3)c2C#N)cc(OC)c1OC` is “inactive”. The entry for `CCC(C)CCN1CCN=C1N(C)C` (configuration not stated) is “inactive”; for `COc1cccc2c1C(=O)c1c(O)c3c(c(O)c1C2=O)CC(O)(C(C)=NNC(=O)c1ccc(Cl)c(Cl)c1)CC3OC1CC(N)C(O)C(C)O1` (configuration not stated) it is “inactive”; for `CCN(CC)C(=O)N(CC)Cc1ccccc1` it is “inactive”.

On to `Cc1ccc(S(=O)(=O)N(C)C2(C)CCS(=O)(=O)C2)cc1` (configuration not stated), for which the Potency entry was “inactive”.

Turning to `O=C(COC(=O)c1n[nH]c2ccccc12)Nc1ccccc1Br`, the Potency result is “inactive”. On to `COc1ccc(/C=N/NC(=O)c2ccc3c(c2)OCCO3)c(OC)c1`, for which the Potency result was “inactive”. As for `COc1ccc(C2(C#N)CCC(C(=O)O)CC2)cc1OC1CCCC1` (configuration not stated), the entry is “inactive”; as for `CC(=O)Nc1ccc(S(=O)(=O)NCCC(=O)N2CCN(c3ccccc3Cl)CC2)cc1`, “inactive”; as for `COc1ccc(OC)c(NC(=O)CCN2CCC(C)CC2)c1`, 5.17 µM (active).

In the case of `Nc1cc2c(cc1Br)-c1ccc(F)cc1C2=O`, the Potency entry was “inactive”. As to `C[C@@H]1ON(C)[C@H]2C[C@H]3c4cc(N5CCN(C)CC5)ccc4CCN3C(=O)[C@@H]12`, the Potency result was “inactive”.

Turning to `O=C(NCCc1ccccc1)C1CCN(S(=O)(=O)c2ccc(Br)s2)CC1`, the Potency entry is “inactive”. As for `CCOc1cc(NC(=O)c2ccccc2C(=O)O)c(OCC)cc1NC(=O)c1ccccc1F`, the entry is “inactive”; as for `O=C(OCC(=O)N1CCCCCC1)c1ccc(Br)c(S(=O)(=O)N2CCOCC2)c1`, “inactive”.

For `COc1ccc(-c2oc(/N=C/N3CCCC3)c(C#N)c2-c2ccc(OC)cc2)cc1`, the Potency result was “inactive”. As for `CCCc1cc(=O)oc2cc(OCC(=O)Nc3ccc(CN4CCOCC4)cc3)c(Cl)cc12`, the entry is “inactive”; as for `Cc1ccc(C)c(S(=O)(=O)N2CCN(c3ncnc4sccc34)CC2)c1`, 18.4 µM (active); as for `Cc1ccc(C(C)C)cc1OCCN1CCCC1`, “inactive”. As for `O=C(NC1CCCCCC1)c1cccnc1Sc1ccc(Cl)cc1`, the Potency was 18.4 µM (active).

As for `C/C(=N\NC(=S)Nc1ccc(C)cc1)c1cc2ccccc2o1`, the Potency is 13 µM (active). The entry for `Cc1cc(NC(=O)CSc2nnc(-c3ccco3)n2N)no1` is “inactive”. As to `N#Cc1c(-c2ccccc2)nc(SCc2ccc([N+](=O)[O-])cc2)[nH]c1=O`, the Potency entry is “inactive”. As for `O=C(Cc1ccc(NC(=O)C2CCCN(C(=O)C3CCCCC3)C2)cc1)Nc1cccc(C(=O)N2CCCCC2)c1` (configuration not stated), the entry is “inactive”; as for `CC(C)CN(Cc1c(O)ccc2c(=O)c(-c3ccccc3)coc12)CC(C)C`, “inactive”; as for `CC[C@]12c3[nH]c4cc(CCC(=O)N(C)C)ccc4c3CCN1C(=O)[C@@H](CC(=O)NCC13CC4CC(CC(C4)C1)C3)C[C@@H]2C(=O)N1CCN(C(=O)C2CC2)CC1`, “inactive”. As to `COc1cc(NC(=O)COC(=O)c2cc(S(=O)(=O)N3CCOCC3)ccc2F)cc(OC)c1`, the Potency result was “inactive”.

Regarding `Cc1ccc(-c2cc(=O)c3ccc(Cl)cc3[nH]2)cc1`, the Potency entry is “inactive”.
